# Inconclusive results are not listed. Active and inactive are the calls of the source. The calls were made as follows: active = hit-call score of the fitted dose curve at least 0.9, where 1 is the maximum; inconclusive = response in the unintended direction; inactive = score below 0.9.
# Assay: ACEA_ER_AUC_viability: ACEA Biosciences xCELLigence Real-Time Cell Analysis on Estrogen Receptor Agonism for Viability (AID 2283782);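 also: continuous compound exposure with impedance area under curve over 80 h; hit means loss of impedance signal meaning reduced cell growth or viability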
# Description: ACEA_ER is a cell-based, single-readout assay that uses T47D, a human breast cell line, with measurements taken at 80 hours after chemical dosing in a 96-well plate, although TO2 (mc0.srcf) used a 384-well plate. Differences in plate size can be ignored given data normalization.ACEA_ER_AUC_viability is one of two assay component(s) measured or calculated from the ACEA_ER assay. It is designed to make measurements of real-time cell-growth kinetics, a form of growth reporter, as detected with electrical impedance signals by Real-Time Cell Electrode Sensor (RT-CES) technology.Data from the assay component ACEA_ER_AUC_viability was analyzed in the positive analysis fitting direction relative to DMSO as the negative control and baseline of activity. Using a type of growth reporter, loss-of-signal activity can be used to understand changes in the viability. Furthermore, this assay endpoint can be referred to as a secondary readout, because this assay has produced multiple assay endpoints where this one serves a viability function. To generalize the intended target to other relatable targets, this assay endpoint is annotated to the cell cycle intended target family, where the subfamily is cytotoxicity.
# The xCELLigence system Multi-E-Plate stations were used to measure the time-dependent response to chemicals. Each compound was tested in an eight-point, 1:4 serial dilution series starting at a maximum final concentration of 100 uM. A maximum starting concentration of 0.5% DMSO was present in the 100 uM chemical samples and was diluted along with the test article dilution series. The screen was performed in biological duplicate using two separate, 96-well, E-Plates 96 for each dilution series (n = 2). Positive controls (MG132 and E2) and a negative control (assay media) were tested in quadruplicate on each testing plate. Then, 0.5% and 0.125% DMSO were tested in duplicates in each plate to serve as solvent controls for the 2 highest concentrations of testing compounds: 100 uM and 25 uM. Reference compounds were tested with 8 concentrations with 1:5 serial dilutions. All screening was carried out by ACEA Biosciences, Inc. (San Diego, CA). T-47D cells purchased from ATCC were maintained in RPMI1640 media supplemented with 10% characterized fetal bovine serum (FBS). Before screening, T-47D cells were preconditioned in assay medium: phenol red-free RPMI1640 supplemented with 10% charcoal-stripped FBS. Cells were then detached and seeded in E-Plates 96 in assay medium. After overnight monitoring of growth once every hour, compounds were added to […] cells and remained in the medium until the end of the experiment. Cellular responses were then recorded once every 5 min for the first 5 h, and once every hour for an additional 100 h.
Compound,outcome,AC50
O=C(c1ccccc1)C1CCC1,inactive,–
CCOc1nc(F)cc2nc(S(=O)(=O)Nc3c(Cl)cccc3C(=O)OC)nn12,inactive,–
CC(C)(C)c1ccc(-c2ccc(C(C)(C)C)cc2)cc1,inactive,–
CCCC(C)CCC(C)=O (stereo not given),inactive,–
Cc1cc(C)c(C)c(O)c1,inactive,–
Cc1ccc([N+](=O)[O-])cc1S(=O)(=O)O,inactive,–
CC/C=C\CCOC(=O)CCCCC,inactive,–
O=CC1CC1,–,65 µM (active)
OC1CCCC1,inactive,–
CCCCCCCCCCCCCCCC(=O)OCC,inactive,–
Cc1ccc(C(C)c2ccc(C)c(C)c2)cc1C,–,50 µM (active)
C[Si](C)(CCCN)O[Si](C)(C)CCCN,–,55.9 µM (active)
CCC(Cc1ccccc1)(C(=O)c1ccc(N2CCOCC2)cc1)N(C)C (stereo not given),–,88.7 µM (active)
CC=CCO,inactive,–
CC(=O)Oc1ccc(C)cc1,inactive,–
COC(=O)c1ccccc1OC,–,50 µM (active)
c1ccc2c(c1)ccc1ncccc12,inactive,–
Cc1c(C)c([N+](=O)[O-])c(C(C)(C)C)c([N+](=O)[O-])c1C,inactive,–
O=C1CC2CC1C1CCCC21 (stereo not given),inactive,–
CCCCCCC(O)CO (stereo not given),–,40 µM (active)

Compound,outcome,AC50
C/C=C\C/C=C/CCCCCCCCOC(C)=O,–,82.3 µM (active)
O=C1CCCN1CCO,inactive,–
Cc1ccc(OC(=O)CC(C)C)cc1,–,73.8 µM (active)
CC(=O)c1ccc2c(c1)CCCC2,–,31.7 µM (active)
c1ccc(-c2ccccn2)nc1,–,34.1 µM (active)
NC(=O)c1ccccc1O,inactive,–
CCCCCCCC/C=C\CCCCCCCC(=O)OCCO,–,4.96 µM (active)
O=C(C(Cl)Cl)N1CCOC12CCCCC2,–,14.5 µM (active)
CC(C)=CC1CC(C)CCO1 (stereo not given),inactive,–
C=C(C)CCO,–,65.9 µM (active)
O=C1CCCCCCCCCCCCCCCO1,inactive,–
CC(C)c1ccc(C#N)cc1,–,50 µM (active)
CCC(C)(C)C1CCCCC1OC(C)=O (stereo not given),inactive,–
O=C1CCCC(=O)O1,inactive,–
CCOC(=O)CC,inactive,–
O=c1n(CCO)c(=O)n(CCO)c(=O)n1CCO,inactive,–
CC(=O)OC(C)C,inactive,–
CC(C)COC(=O)C=Cc1ccccc1,inactive,–
CC=C1CC2C=CC1C2 (stereo not given),inactive,–
CCCCCCC1(C)CCC(=O)O1 (stereo not given),inactive,–

# Source: PubChem BioAssay (EPA / NIEHS)
